Assay outcomes deposited in PubChem BioAssay by several laboratories.
An excerpt weighted towards active compounds, which were near 4.3% of everything screened.
FAS-TE inh: FAS thioesterase domain inhibitors, primary screen, biochemical, fluorescence intensity, uHTS. recombinant FAS-TE, OMFH fluorogenic substrate, fluorescence endpoint. inhibition, % at 15 µM. Fatty acid synthase (Homo sapiens), P49327. 0.67% of 360,000 active;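 active = compounds whose normalised, plate-corrected inhibition of enzyme fluorescence in the single-dose primary screen is 50% or more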;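 also: 0% = DMSO with enzyme and 100% = substrate without enzyme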
GRIN3A LBD mod: binders of NR3A ligand-binding domain, primary screen, biophysical, differential scanning fluorimetry, uHTS; Glutamate receptor ionotropic, NMDA 3A (GRIN3A) ligand-binding domain; AID 1259313, 2017; NR3A LBD differential scanning fluorimetry, Tm shift; 0% = protein alone, 100% = glycine-bound protein; 2.5% of 340,000 active; Tm shift relative to glycine control, % at 25 µM;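 active = melting temperature shift of at least 10% of the positive control shift, at one fixed dose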
ADAM17 inh: ADAM17 inhibitors, primary screen, biochemical, QFRET; Disintegrin and metalloproteinase domain-containing protein 17 (Homo sapiens), P78536; recombinant ADAM17, EDANS/DABCYL FRET peptide cleavage; inhibition, % at 6.95 µM; 0.83% of 370,000 active; AID 720648, 2013;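 active = inhibition above the mean of compounds lying between control limits plus 3 SD, set per campaign, cut at about 8.5% in these data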;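 also: 0% = DMSO-only wells as the low control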
ADAM10 inh: human ADAM10 inhibitors, primary screen, biochemical, QFRET, HTS; Disintegrin and metalloproteinase domain-containing protein 10 (Homo sapiens), O14672; recombinant ADAM10, EDANS/DABCYL FRET peptide cleavage, 3 h; inhibition, % at 7 µM; 0.62% of 370,000 active; AID 720582, 2013;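 active = inhibition above a per-campaign cutoff equal to the mean of compounds falling between control-based bounds plus 3 SD, cut at about 20% in these data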;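 also: 0% = DMSO wells while the 100% control is not disclosed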
sPLA2-III inh: human group III sPLA2 inhibitors, primary screen, biochemical, QFRET, BODIPY PC-A2 liposome substrate; Group 3 secretory phospholipase A2 (Homo sapiens), Q9NZ20; QFRET BODIPY PC-A2 liposome hydrolysis, fluorescence; inhibition, % at 12.2 µM; 0.56% of 370,000 active; AID 743126, 2013;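 active = inhibition above mean plus 3 SD of compounds lying within the high and low control bounds, cut at about 19% in these data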;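 also: 0% = median of test compound wells and 100% = no enzyme DMSO wells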
Starred values were filed as active, the others as inactive; i = inactive; / = no result shown.

SMILES | FAS-TE inh | GRIN3A LBD mod | ADAM17 inh | ADAM10 inh | sPLA2-III inh
O=C(Nc1ccc(S(=O)(=O)N2CCCC2)cc1)c1ccccc1 | -3.5 | 1.2 | -5.3 | -7.4 | 5.7
Cn1cnc([N+](=O)[O-])c1Oc1cccc2ccccc12 | -0.9 | -1.3 | 2.0 | 7.0 | 6.8
COc1ccccc1Nc1ccc(Nc2ccccc2OC)nn1 | -2.7 | 12.3* | -1.0 | 3.5 | 2.2
O=C(CCCOc1ccccc1)NCC1CCCO1 (configuration not stated) | -8.4 | 2.2 | 0.6 | 2.3 | 4.0
CCN1CC(c2ccccc2)C(c2ccc(Cl)cc2)=N1 (configuration not stated) | 23.2 | 11.6* | -4.7 | -11.1 | 5.6
CCNC(=S)N(Cc1cccs1)Cc1cc2cc(OCC)ccc2[nH]c1=O | -0.8 | -9.2 | -34.2 | -105.8 | 6.8
O=C(Nc1ccc(S(=O)(=O)N2CCOCC2)cc1)C1CC1 | -3.7 | -0.8 | 2.5 | 7.0 | 1.4
CCCCCCC1CC(=O)NC(=O)N1 (configuration not stated) | -3.6 | 13.9* | -1.5 | -3.6 | -6.6
CCCCNS(=O)(=O)/C=C/c1ccc(OC)cc1CNC(=O)OC(C)(C)C | / | / | 0.6 | -3.9 | -2.5
CCC(=O)Nc1cc2c3c(c1)CCN3C(=O)CC2 | -7.8 | 11.3* | -1.5 | -10.1 | -2.0
Cc1ccc2[nH]c(=O)c(CN(Cc3cccs3)C(=S)NCc3ccco3)cc2c1 | 18.0 | 12.5* | 4.7 | 2.5 | 1.4
O=C(/C=C/c1ccco1)NC(=S)Nc1nc(-c2ccc(Cl)cc2)cs1 | 7.6 | 129.1* | -0.9 | 5.6 | -3.8
CC(=O)c1ccc(NC(=O)CSCC(=O)Nc2ccc3ccccc3c2)cc1 | 5.5 | 13.2* | 0.2 | 8.6 | -20.5
CSc1nnc2c3cc(F)ccc3n(Cc3ccccc3)c2n1 | -1.5 | 38.9* | -2.5 | 0.0 | 7.5
CC1(C)COC(c2cccn2Cc2ccc(F)cc2Cl)=N1 | 11.7 | 0.8 | -3.3 | -4.9 | 1.1
Cc1c(C#N)c(N)nc2c3c(sc12)NC(=O)CC3c1ccc(Cl)cc1 (configuration not stated) | -0.6 | 13.5* | -8.4 | -21.2 | -2.5
O=C(/C=C/Nc1ccc(F)cc1)c1ccco1 | -1.5 | 14.6* | 0.6 | 2.2 | -4.9
CCCCNC(=O)C1CCCN1C(=O)Nc1cc(C)cc(C)c1 (configuration not stated) | / | / | 1.5 | -0.8 | -2.5
Oc1ccc(Cl)cc1-c1cc(-c2ccccc2)n[nH]1 | 16.9 | 24.9* | 7.4 | 23.0* | -41.1
C[C@@H]1C[C@H]2[C@@H](C)C(=O)N3[C@H](c4ccccc4)[C@H](C)C[C@H]3[C@@H](C)C(=O)N2[C@@H]1c1ccccc1 | / | / | -2.1 | 4.1 | 7.1
CN(C)S(=O)(=O)c1cc(C(=O)NCC2CCCO2)c(Cl)cc1Cl (configuration not stated) | -6.2 | 17.8* | -1.2 | -0.3 | 5.0
COc1ccc(NC(=O)c2ccc(-c3ccc(C(C)=O)cc3)o2)cn1 | -6.2 | 27.1* | -78.0 | -290.5 | -9.1
COc1cc(-n2c(C)cc(O)cc2=O)ccc1Cl | / | / | -1.5 | 1.6 | -4.6
N#Cc1c(Cl)nsc1NC(=O)c1ccccc1 | -5.6 | 10.9* | -1.5 | -2.1 | -13.3
COC(=O)C1=C(C)N(Cc2ccc(C(F)(F)F)cc2)C(=NCc2ccccc2)NC1c1cccc(F)c1 (configuration not stated) | / | / | 7.5 | 11.5 | -7.1
SMILES | FAS-TE inh | GRIN3A LBD mod | ADAM17 inh | ADAM10 inh | sPLA2-III inh
Cc1ccc(NC(=S)Nc2ccc(C(C)C)cc2)cc1S(=O)(=O)N1CCCCCC1 | 25.1 | 27.6* | 3.6 | 12.3 | -1.6
O=C(O)C1CC=CCC1C(=O)Nc1cccc(Cl)c1 (configuration not stated) | -0.9 | 11.4* | -0.7 | 8.9 | 12.1
OCCN(CCCn1c(C(F)(F)F)nc2ccccc21)c1nc(CN2CCCCC2)cs1 | -11.3 | 0.7 | -7.0 | -3.7 | 11.9
CCCCOc1ccc(C(=O)NC2CCCCN(CC)C2=O)cc1 (configuration not stated) | / | / | -0.5 | -1.4 | -3.6
Cc1ccc(S(=O)(=O)N(C)C)cc1NC(=O)COC(=O)C1CCCC1 | -7.2 | 20.8* | -6.7 | -9.6 | 9.4
COC(=O)[C@]12C[C@H](CC(=O)NCCCN3CCCC3=O)C(=O)N(Cc3ccccc3)C1=C[C@H](C(C)C)O[C@@H]2C1CC1 | / | / | -3.2 | -9.6 | 6.3
CCC(=O)Nc1cccc(NC(=O)c2ccccc2Cl)c1 | -2.8 | -0.1 | -2.3 | -7.3 | 0.3
O=C(Nc1ccccc1)Nc1nnc(/C=C/c2ccccc2Cl)s1 | 0.7 | 37.3* | -4.1 | -20.6 | -1.9
O=[N+]([O-])c1cccc(-c2csc(Nc3ccccc3)n2)c1 | 38.3 | 30.3* | 3.1 | 8.8 | -8.7
Cc1nc2ccc(S(=O)(=O)NCC(=O)NCc3ccc(F)cc3)cc2s1 | / | / | -1.1 | -10.0 | 13.1
COC(=O)c1ccc(COC(=O)C(CCSC)NC(=O)COc2ccccc2)cc1 (configuration not stated) | 13.6 | 21.8* | -1.9 | -4.0 | -9.7
Cc1ccc2oc(-c3cccc(NC(=O)/C=C/c4cccc([N+](=O)[O-])c4)c3C)nc2c1 | 5.3 | 16.9* | -2.7 | -2.5 | 9.4
O=C(O)CN1C(=O)/C(=C\c2cc(Br)ccc2OCc2ccc(Cl)cc2Cl)SC1=S | 86.1* | 29.4* | / | / | /
COc1cc(/C=C2/SC(=Nc3ccc(O)cc3)NC2=O)cc(OC)c1O | 2.1 | 10.9* | 1.9 | 0.6 | -19.5
COc1ccc(NC(=S)Nc2cccc([N+](=O)[O-])c2)cc1 | 14.1 | 23.2* | -0.7 | 3.4 | 10.5
COc1cc(OC)cc(C(=O)Nc2cccc(C(C)=O)c2)c1 | -1.1 | 0.8 | 1.2 | -0.8 | -0.5
CCC(=O)Nc1cccc(NC(=S)NC(=O)c2ccccc2Cl)c1 | 1.1 | 17.2* | -1.4 | -9.5 | 8.3
O=C(Nc1ccc(-c2nc3cccnc3s2)cc1)c1ccco1 | -0.1 | 11.5* | -213.7 | i | -11.8
Cc1sc2ccccc2c1CNC[C@H]1O[C@@H](n2cnc3c(N)ncnc32)[C@H](O)[C@@H]1O | -4.3 | -0.1 | -3.7 | -15.3 | 4.8
CCOC(=O)[C@]12CCCCC/C=C\1N(CCc1ccc(Cl)cc1)C(=O)[C@H]2CC(=O)N1CCN(C(=O)c2ccco2)CC1 | / | / | -0.3 | -1.9 | -9.3
CCOC(=O)c1c(NC(=O)CSc2nnc(-c3c[nH]c4ccccc34)n2CCOC)sc2c1CCCCC2 | 19.6 | -3.6 | -0.8 | 4.8 | -7.7
Clc1cccc(CNc2nc(-c3ccccn3)nnc2-c2ccccc2)c1 | / | / | 1.0 | 4.8 | 4.0
CCOc1ccc(NC(=O)CC2C(=O)N(C)C(=S)N2CCCc2ccccc2)cc1 (configuration not stated) | 0.2 | 7.0 | 2.2 | 6.4 | -10.1
